Experimental findings from publication PMC11006913 are described below.

Holding throughout (test): PBM; 200 nM protein, PBS
Settings in all cases: dsDNA, one strand shown

In assay [1] the target is HESX1 (Homo sapiens, UniProt Q9UBX0 95-180, R165K).
Assay [2] has as its target SHOX (Homo sapiens, UniProt O15266 103-189).
In the next assay the target is ALX4 (Homo sapiens, UniProt Q9H161 200-286, Q225E).
For assay [3], the target named is HESX1 (Homo sapiens, UniProt Q9UBX0 95-180).
The target of a further assay is MSX2 (Homo sapiens, UniProt P35548 130-214, R199I).
The target of assay [4] is ALX1 (Homo sapiens, UniProt Q15699 118-204, L144V).
The target in assay [5] is ALX3 (Homo sapiens, UniProt O95076 139-225, N203Q).
For assay [6], the target named is SHOX (Homo sapiens, UniProt O15266 103-189, R173C).
The target of assay [7] is ALX1 (Homo sapiens, UniProt Q15699 118-204, L144R).
The target of assay [8] is ALX3 (Homo sapiens, UniProt O95076 139-225).
Assay [9] deals with PROP1 (Homo sapiens, UniProt O75360 56-141).
Assay [10] has as its target HESX1 (Homo sapiens, UniProt Q9UBX0 95-180, R109Q).
In assay [11] the target is PROP1 (Homo sapiens, UniProt O75360 56-141, R99H).
Assay [12] deals with ALX3 (Homo sapiens, UniProt O95076 139-225, L168Q).
Assay [13] concerns the target HESX1 (Homo sapiens, UniProt Q9UBX0 95-180, P111T).
The target of assay [14] is ALX3 (Homo sapiens, UniProt O95076 139-225, L168V).
For assay [15], the target named is PROP1 (Homo sapiens, UniProt O75360 56-141, F88S).
Assay [16] has as its target HESX1 (Homo sapiens, UniProt Q9UBX0 95-180, F115L).
Assay [17] has as its target ALX1 (Homo sapiens, UniProt Q15699 118-204).
For assay [18], the target named is ALX3 (Homo sapiens, UniProt O95076 139-225, N203S).
Sequence of ALX3 (Homo sapiens, UniProt O95076 139-225, N203S) (O95076 139-225 N203S): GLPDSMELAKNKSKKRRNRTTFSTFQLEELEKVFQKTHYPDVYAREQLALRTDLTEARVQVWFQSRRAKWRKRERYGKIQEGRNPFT

Sequence of SHOX (Homo sapiens, UniProt O15266 103-189, R173C) (O15266 103-189 R173C): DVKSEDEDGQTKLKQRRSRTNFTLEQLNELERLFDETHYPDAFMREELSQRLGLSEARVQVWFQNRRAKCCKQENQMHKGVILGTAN
Sequence of ALX3 (Homo sapiens, UniProt O95076 139-225, L168Q) (O95076 139-225 L168Q): as the sequence (O95076 139-225 N203S) above, with L30Q, S65N counted along it
Sequence of SHOX (Homo sapiens, UniProt O15266 103-189) (O15266 103-189): as the sequence (O15266 103-189 R173C) above, with C71R counted along it
Sequence of HESX1 (Homo sapiens, UniProt Q9UBX0 95-180, R165K) (Q9UBX0 95-180 R165K): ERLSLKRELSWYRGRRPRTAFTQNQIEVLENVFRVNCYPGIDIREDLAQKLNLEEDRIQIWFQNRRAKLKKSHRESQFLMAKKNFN
Sequence of ALX1 (Homo sapiens, UniProt Q15699 118-204, L144V) (Q15699 118-204 L144V): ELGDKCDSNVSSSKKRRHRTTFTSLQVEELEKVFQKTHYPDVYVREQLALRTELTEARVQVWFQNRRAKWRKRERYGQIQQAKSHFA
Sequence of ALX1 (Homo sapiens, UniProt Q15699 118-204) (Q15699 118-204): as the sequence (Q15699 118-204 L144V) above, with V27L counted along it
Sequence of HESX1 (Homo sapiens, UniProt Q9UBX0 95-180, R109Q) (Q9UBX0 95-180 R109Q): as the sequence (Q9UBX0 95-180 R165K) above, with R15Q, K71R counted along it
Sequence of ALX3 (Homo sapiens, UniProt O95076 139-225, N203Q) (O95076 139-225 N203Q): as the sequence (O95076 139-225 N203S) above, with S65Q counted along it
Sequence of PROP1 (Homo sapiens, UniProt O75360 56-141, R99H) (O75360 56-141 R99H): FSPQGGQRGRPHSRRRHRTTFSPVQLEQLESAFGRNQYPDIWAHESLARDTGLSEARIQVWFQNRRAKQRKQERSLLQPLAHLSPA
Sequence of MSX2 (P35548 130-214 R199I): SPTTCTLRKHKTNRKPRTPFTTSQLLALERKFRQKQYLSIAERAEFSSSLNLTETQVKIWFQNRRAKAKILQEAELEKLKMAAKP
Sequence of HESX1 (Homo sapiens, UniProt Q9UBX0 95-180, F115L) (Q9UBX0 95-180 F115L): as the sequence (Q9UBX0 95-180 R165K) above, with F21L, K71R counted along it
Sequence of ALX3 (Homo sapiens, UniProt O95076 139-225, L168V) (O95076 139-225 L168V): as the sequence (O95076 139-225 N203S) above, with L30V, S65N counted along it
Sequence of ALX1 (Homo sapiens, UniProt Q15699 118-204, L144R) (Q15699 118-204 L144R): as the sequence (Q15699 118-204 L144V) above, with V27R counted along it
Sequence of HESX1 (Homo sapiens, UniProt Q9UBX0 95-180, P111T) (Q9UBX0 95-180 P111T): as the sequence (Q9UBX0 95-180 R165K) above, with P17T, K71R counted along it
Sequence of ALX3 (Homo sapiens, UniProt O95076 139-225) (O95076 139-225): as the sequence (O95076 139-225 N203S) above, with S65N counted along it
Sequence of HESX1 (Homo sapiens, UniProt Q9UBX0 95-180) (Q9UBX0 95-180): as the sequence (Q9UBX0 95-180 R165K) above, with K71R counted along it
Sequence of ALX4 (Q9H161 200-286 Q225E): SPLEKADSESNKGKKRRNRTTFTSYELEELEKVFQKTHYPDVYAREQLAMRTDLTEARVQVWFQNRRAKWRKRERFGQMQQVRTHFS
Sequence of PROP1 (Homo sapiens, UniProt O75360 56-141) (O75360 56-141): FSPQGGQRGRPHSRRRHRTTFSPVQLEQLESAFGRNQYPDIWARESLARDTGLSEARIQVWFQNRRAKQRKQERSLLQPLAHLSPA
Sequence of PROP1 (Homo sapiens, UniProt O75360 56-141, F88S) (O75360 56-141 F88S): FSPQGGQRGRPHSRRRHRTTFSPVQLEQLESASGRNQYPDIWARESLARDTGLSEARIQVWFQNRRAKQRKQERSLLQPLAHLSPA

For ATAATTGA, the binding signal is 13.1 upbm affinity estimate (log intensity, higher = more binding, comparable within an allelic series) with HESX1 [1]; 12.3 upbm affinity estimate (log intensity, higher = more binding, comparable within an allelic series) with SHOX [2]; 13.3 upbm affinity estimate (log intensity, higher = more binding, comparable within an allelic series) with ALX4; 13.1 upbm affinity estimate (log intensity, higher = more binding, comparable within an allelic series) with HESX1 [3]; 12.8 upbm affinity estimate (log intensity, higher = more binding, comparable within an allelic series) in the assay with MSX2; 11.7 upbm affinity estimate (log intensity, higher = more binding, comparable within an allelic series) in the assay with ALX1 [4]. The binding signal with ALX3 [5] was 8.47 upbm affinity estimate (log intensity, higher = more binding, comparable within an allelic series); with SHOX [6], 9.68 upbm affinity estimate (log intensity, higher = more binding, comparable within an allelic series); with ALX1 [7] it was 11.5 upbm affinity estimate (log intensity, higher = more binding, comparable within an allelic series); with ALX3 [8], 12.5 upbm affinity estimate (log intensity, higher = more binding, comparable within an allelic series); in the assay with PROP1 [9] it was 11.6 upbm affinity estimate (log intensity, higher = more binding, comparable within an allelic series); with HESX1 [10] it was 9.23 upbm affinity estimate (log intensity, higher = more binding, comparable within an allelic series). Further, the binding signal with PROP1 [11] was 11.8 upbm affinity estimate (log intensity, higher = more binding, comparable within an allelic series); in the assay with ALX3 [12] it was 10.7 upbm affinity estimate (log intensity, higher = more binding, comparable within an allelic series); in the assay with HESX1 [13], 11.7 upbm affinity estimate (log intensity, higher = more binding, comparable within an allelic series); with ALX3 [14], 10.2 upbm affinity estimate (log intensity, higher = more binding, comparable within an allelic series); with PROP1 [15], 7.86 upbm affinity estimate (log intensity, higher = more binding, comparable within an allelic series); in the assay with HESX1 [16], 8.13 upbm affinity estimate (log intensity, higher = more binding, comparable within an allelic series). In addition, the binding signal in the assay with ALX1 [17] was 12.3 upbm affinity estimate (log intensity, higher = more binding, comparable within an allelic series); with ALX3 [18], 8.62 upbm affinity estimate (log intensity, higher = more binding, comparable within an allelic series).

Take CAATTAAA: the binding signal in the assay with HESX1 [1] was 12.6 upbm affinity estimate (log intensity, higher = more binding, comparable within an allelic series); with SHOX [2], 12 upbm affinity estimate (log intensity, higher = more binding, comparable within an allelic series); with ALX4, 13.5 upbm affinity estimate (log intensity, higher = more binding, comparable within an allelic series); in the assay with HESX1 [3] it was 12.6 upbm affinity estimate (log intensity, higher = more binding, comparable within an allelic series); with MSX2, 13.1 upbm affinity estimate (log intensity, higher = more binding, comparable within an allelic series); with ALX1 [4], 11.7 upbm affinity estimate (log intensity, higher = more binding, comparable within an allelic series). The binding signal is 8.41 upbm affinity estimate (log intensity, higher = more binding, comparable within an allelic series) in the assay with ALX3 [5]; 9.46 upbm affinity estimate (log intensity, higher = more binding, comparable within an allelic series) with SHOX [6]; 11.5 upbm affinity estimate (log intensity, higher = more binding, comparable within an allelic series) with ALX1 [7]; 12.6 upbm affinity estimate (log intensity, higher = more binding, comparable within an allelic series) with ALX3 [8]; 11.6 upbm affinity estimate (log intensity, higher = more binding, comparable within an allelic series) with PROP1 [9]; 9.38 upbm affinity estimate (log intensity, higher = more binding, comparable within an allelic series) with HESX1 [10]. The binding signal with PROP1 [11] is 11.6 upbm affinity estimate (log intensity, higher = more binding, comparable within an allelic series); with ALX3 [12], 10.7 upbm affinity estimate (log intensity, higher = more binding, comparable within an allelic series); in the assay with HESX1 [13] it was 11.3 upbm affinity estimate (log intensity, higher = more binding, comparable within an allelic series); with ALX3 [14] it was 10.3 upbm affinity estimate (log intensity, higher = more binding, comparable within an allelic series); with PROP1 [15], 7.64 upbm affinity estimate (log intensity, higher = more binding, comparable within an allelic series); with HESX1 [16], 7.76 upbm affinity estimate (log intensity, higher = more binding, comparable within an allelic series). Also, the binding signal was 12.2 upbm affinity estimate (log intensity, higher = more binding, comparable within an allelic series) with ALX1 [17] and 8.55 upbm affinity estimate (log intensity, higher = more binding, comparable within an allelic series) with ALX3 [18].

For GCAAGGGC, the binding signal was 6.38 upbm affinity estimate (log intensity, higher = more binding, comparable within an allelic series) in the assay with HESX1 [1]; 6.38 upbm affinity estimate (log intensity, higher = more binding, comparable within an allelic series) in the assay with HESX1 [3]; 6.49 upbm affinity estimate (log intensity, higher = more binding, comparable within an allelic series) with HESX1 [10]; 6.49 upbm affinity estimate (log intensity, higher = more binding, comparable within an allelic series) with HESX1 [13]; 6.53 upbm affinity estimate (log intensity, higher = more binding, comparable within an allelic series) in the assay with HESX1 [16].

CCCTACGG: the binding signal with HESX1 [1] is 6.51 upbm affinity estimate (log intensity, higher = more binding, comparable within an allelic series); in the assay with HESX1 [3], 6.45 upbm affinity estimate (log intensity, higher = more binding, comparable within an allelic series); in the assay with HESX1 [10], 6.54 upbm affinity estimate (log intensity, higher = more binding, comparable within an allelic series); with HESX1 [13], 6.48 upbm affinity estimate (log intensity, higher = more binding, comparable within an allelic series); with HESX1 [16], 6.43 upbm affinity estimate (log intensity, higher = more binding, comparable within an allelic series).

Take ACAATTAA: the binding signal with HESX1 [1] was 12.1 upbm affinity estimate (log intensity, higher = more binding, comparable within an allelic series); in the assay with SHOX [2], 11.6 upbm affinity estimate (log intensity, higher = more binding, comparable within an allelic series); with ALX4, 12.9 upbm affinity estimate (log intensity, higher = more binding, comparable within an allelic series); in the assay with HESX1 [3], 12.2 upbm affinity estimate (log intensity, higher = more binding, comparable within an allelic series); with MSX2, 12.8 upbm affinity estimate (log intensity, higher = more binding, comparable within an allelic series); in the assay with ALX1 [4] it was 11.4 upbm affinity estimate (log intensity, higher = more binding, comparable within an allelic series). Also, the binding signal is 8.46 upbm affinity estimate (log intensity, higher = more binding, comparable within an allelic series) with ALX3 [5]; 9.44 upbm affinity estimate (log intensity, higher = more binding, comparable within an allelic series) in the assay with SHOX [6]; 11.1 upbm affinity estimate (log intensity, higher = more binding, comparable within an allelic series) with ALX1 [7]; 12.3 upbm affinity estimate (log intensity, higher = more binding, comparable within an allelic series) with ALX3 [8]; 11.2 upbm affinity estimate (log intensity, higher = more binding, comparable within an allelic series) with PROP1 [9]; 8.86 upbm affinity estimate (log intensity, higher = more binding, comparable within an allelic series) in the assay with HESX1 [10]. For the same sequence, the binding signal with PROP1 [11] was 11.1 upbm affinity estimate (log intensity, higher = more binding, comparable within an allelic series); in the assay with ALX3 [12] it was 10.4 upbm affinity estimate (log intensity, higher = more binding, comparable within an allelic series); in the assay with HESX1 [13], 10.8 upbm affinity estimate (log intensity, higher = more binding, comparable within an allelic series); with ALX3 [14], 9.93 upbm affinity estimate (log intensity, higher = more binding, comparable within an allelic series); in the assay with PROP1 [15], 7.71 upbm affinity estimate (log intensity, higher = more binding, comparable within an allelic series); with HESX1 [16] it was 7.77 upbm affinity estimate (log intensity, higher = more binding, comparable within an allelic series). The binding signal with ALX1 [17] was 12 upbm affinity estimate (log intensity, higher = more binding, comparable within an allelic series); with ALX3 [18], 8.59 upbm affinity estimate (log intensity, higher = more binding, comparable within an allelic series).

On to CTCAATTA, for which the binding signal is 12.7 upbm affinity estimate (log intensity, higher = more binding, comparable within an allelic series) with HESX1 [1]; 12 upbm affinity estimate (log intensity, higher = more binding, comparable within an allelic series) with SHOX [2]; 13.1 upbm affinity estimate (log intensity, higher = more binding, comparable within an allelic series) with ALX4; 12.7 upbm affinity estimate (log intensity, higher = more binding, comparable within an allelic series) in the assay with HESX1 [3]; 12.7 upbm affinity estimate (log intensity, higher = more binding, comparable within an allelic series) with MSX2; 11.8 upbm affinity estimate (log intensity, higher = more binding, comparable within an allelic series) with ALX1 [4]. In addition, the binding signal with ALX3 [5] was 8.29 upbm affinity estimate (log intensity, higher = more binding, comparable within an allelic series); with SHOX [6], 9.56 upbm affinity estimate (log intensity, higher = more binding, comparable within an allelic series); with ALX1 [7], 11.5 upbm affinity estimate (log intensity, higher = more binding, comparable within an allelic series); in the assay with ALX3 [8], 12.5 upbm affinity estimate (log intensity, higher = more binding, comparable within an allelic series); with PROP1 [9], 11.5 upbm affinity estimate (log intensity, higher = more binding, comparable within an allelic series); with HESX1 [10], 9.12 upbm affinity estimate (log intensity, higher = more binding, comparable within an allelic series). In addition, the binding signal in the assay with PROP1 [11] is 11.6 upbm affinity estimate (log intensity, higher = more binding, comparable within an allelic series); with ALX3 [12], 10.5 upbm affinity estimate (log intensity, higher = more binding, comparable within an allelic series); in the assay with HESX1 [13], 11.2 upbm affinity estimate (log intensity, higher = more binding, comparable within an allelic series); with ALX3 [14], 9.95 upbm affinity estimate (log intensity, higher = more binding, comparable within an allelic series); in the assay with PROP1 [15] it was 7.64 upbm affinity estimate (log intensity, higher = more binding, comparable within an allelic series); with HESX1 [16] it was 7.72 upbm affinity estimate (log intensity, higher = more binding, comparable within an allelic series). Besides, the binding signal was 12.4 upbm affinity estimate (log intensity, higher = more binding, comparable within an allelic series) with ALX1 [17] and 8.43 upbm affinity estimate (log intensity, higher = more binding, comparable within an allelic series) with ALX3 [18].
